In PubChem BioAssay (NCI):
This is part of a sample that, as a whole, favours compounds with a hit. Of some 83,000 tested, about 20% had one in any assay.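 Step 1: grow cells in 96-well plates. Step 2: add test compound at a single concentration. Step 3: incubate 48 h. Step 4: record percent growth.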 Calls of active or inactive are those of the source. How the source made its calls: active means growth percent below 10; inactive means the rest.

Columns and labels:
Assay in all cases: NCI-60 one-dose screen, 48 h (100 = growth as untreated, 0 = no growth, -100 = all killed)
Conditions in all cases: 10 µM unless noted
SR leukemia = system: SR leukemia
RPMI-8226 leukemia = system: RPMI-8226 leukemia
OVCAR-8 ovarian = system: OVCAR-8 ovarian
OVCAR-5 ovarian = system: OVCAR-5 ovarian
OVCAR-4 ovarian = system: OVCAR-4 ovarian
SK-OV-3 ovarian = system: SK-OV-3 ovarian
IGROV1 ovarian = system: IGROV1 ovarian
OVCAR-3 ovarian = system: OVCAR-3 ovarian
HS 578T breast = system: HS 578T breast
NCI/ADR-RES ovarian = system: NCI/ADR-RES ovarian

Measured: growth

O=C(CNc1ccc2c(c1)C(=O)c1ccccc1C2=O)Nc1ccc2c(c1)C(=O)c1ccccc1C2=O
active: SR leukemia -8.94% | RPMI-8226 leukemia -36.6% | OVCAR-8 ovarian -25.3% | OVCAR-5 ovarian -83.6% | OVCAR-4 ovarian -26.4% | SK-OV-3 ovarian -30.8% | IGROV1 ovarian -72.9% | OVCAR-3 ovarian -99.8% | HS 578T breast -1.05% | NCI/ADR-RES ovarian -40%

COc1cc(/C=C/C(=O)C(C(=O)/C=C/c2ccc(OC(=O)CCNC34CC5CC(CC(C5)C3)C4)c(OC)c2)C(=O)CCNC23CC4CC(CC(C4)C2)C3)ccc1OC(=O)CCNC12CC3CC(CC(C3)C1)C2 (stereo not given)
inactive: OVCAR-5 ovarian 37.8% | OVCAR-4 ovarian 25.8% | SK-OV-3 ovarian 42.8% | OVCAR-3 ovarian 14.9% | NCI/ADR-RES ovarian 41.7%
active: SR leukemia -48.6% | RPMI-8226 leukemia -51.6% | OVCAR-8 ovarian 8.87% | IGROV1 ovarian -33.2% | HS 578T breast 6.55%

O=C(NC1CCCCC1)c1ccc(Nc2ncnc3c2cnn3-c2ccccc2)cc1
inactive: SR leukemia 67.5% | RPMI-8226 leukemia 89.5% | OVCAR-8 ovarian 21.6% | OVCAR-5 ovarian 80.3% | OVCAR-4 ovarian 30.3% | SK-OV-3 ovarian 54% | IGROV1 ovarian 71.1% | OVCAR-3 ovarian 87.4% | NCI/ADR-RES ovarian 74.2%
active: HS 578T breast 0.218%

CCN1CC2=C(Nc3nc(SC)[nH]c(=O)c3C2c2cc(OC)c(OC)c(OC)c2)/C(=C/c2cc(OC)c(OC)c(OC)c2)C1 (stereo not given)
inactive: SR leukemia 82.5% | RPMI-8226 leukemia 96.7% | OVCAR-8 ovarian 94% | OVCAR-5 ovarian 106% | OVCAR-4 ovarian 95.9% | SK-OV-3 ovarian 110% | IGROV1 ovarian 120% | OVCAR-3 ovarian 116% | HS 578T breast 111% | NCI/ADR-RES ovarian 105%

C[C@H](C(=O)N[C@@H](Cc1ccc(-c2ccccc2)cc1)C(=O)NC1CC(C)(C)N(C)C(C)(C)C1)c1ccc(-c2ccccc2)c(F)c1
active: SR leukemia -40.5% | RPMI-8226 leukemia -41.6% | OVCAR-8 ovarian -46.5% | OVCAR-5 ovarian -70.2% | OVCAR-4 ovarian -50.7% | SK-OV-3 ovarian -33.3% | IGROV1 ovarian -26.4% | OVCAR-3 ovarian -82.9% | HS 578T breast -35.1% | NCI/ADR-RES ovarian -5.29%

COc1cc(-c2nc3sc4c(c3c(=O)[nH]2)CCCCCC4)cc(OC)c1OC
active: RPMI-8226 leukemia 7.95% | OVCAR-3 ovarian -3.03% | HS 578T breast 5.2% | NCI/ADR-RES ovarian -6.9%
inactive: SR leukemia 15.5% | OVCAR-8 ovarian 25.2% | OVCAR-5 ovarian 37.8% | OVCAR-4 ovarian 61.6% | SK-OV-3 ovarian 14.2% | IGROV1 ovarian 34.5%

OC(c1cc(-c2cccc(Cl)c2)nc2ccccc12)C1CCCCN1 (stereo not given)
active: SR leukemia -33.8% | RPMI-8226 leukemia -26.8% | OVCAR-8 ovarian -52.6% | OVCAR-5 ovarian 2.42% | OVCAR-4 ovarian -7.1% | IGROV1 ovarian -61.7% | OVCAR-3 ovarian -13.1% | NCI/ADR-RES ovarian -29.4%
inactive: SK-OV-3 ovarian 48.3% | HS 578T breast 34.9%

CSc1nc(N)c2c(n1)N(C)C=NS2(=O)=O
inactive: SR leukemia 102% | RPMI-8226 leukemia 103% | OVCAR-8 ovarian 102% | OVCAR-5 ovarian 93.7% | OVCAR-4 ovarian 108% | SK-OV-3 ovarian 117% | IGROV1 ovarian 119% | OVCAR-3 ovarian 122% | HS 578T breast 118% | NCI/ADR-RES ovarian 103%

OC(c1ccccc1)C(NCc1ccccc1)c1ccccc1 (stereo not given)
inactive: SR leukemia 103% | RPMI-8226 leukemia 84.3% | OVCAR-8 ovarian 109% | OVCAR-5 ovarian 88.6% | OVCAR-4 ovarian 94.3% | SK-OV-3 ovarian 101% | IGROV1 ovarian 96.7% | OVCAR-3 ovarian 111% | HS 578T breast 107% | NCI/ADR-RES ovarian 85.1%

COc1cc(/C=N/NC(=O)c2ccc(C(F)(F)F)nc2Nc2ccc(Cl)cc2C)ccc1O
active: SR leukemia -14.6% | HS 578T breast -15.1%
inactive: RPMI-8226 leukemia 26.8% | OVCAR-8 ovarian 46.7% | OVCAR-5 ovarian 57.5% | OVCAR-4 ovarian 27.2% | SK-OV-3 ovarian 44.3% | IGROV1 ovarian 25.1% | OVCAR-3 ovarian 30.4% | NCI/ADR-RES ovarian 30.3%

NS(=O)(=O)c1cc2c(cc1Cl)NC=NS2(=O)=O
inactive: SR leukemia 96.1% | RPMI-8226 leukemia 104% | OVCAR-8 ovarian 102% | OVCAR-5 ovarian 100% | OVCAR-4 ovarian 107% | SK-OV-3 ovarian 110% | IGROV1 ovarian 109% | OVCAR-3 ovarian 117% | HS 578T breast 118% | NCI/ADR-RES ovarian 108%

CNCCCn1c2c(c3ccc(F)cc3c1=O)C(=O)c1cc(OC)cnc1-2
active: SR leukemia -9.31% | RPMI-8226 leukemia -20.4% | OVCAR-8 ovarian -19.8% | OVCAR-5 ovarian -8.53% | OVCAR-4 ovarian -5.91% | SK-OV-3 ovarian -24.5% | OVCAR-3 ovarian -11.4% | NCI/ADR-RES ovarian 3.1%
inactive: IGROV1 ovarian 11.4% | HS 578T breast 22.1%

CCOc1cc(/C=C/C(=O)CC(=O)/C=C/c2ccc(OC(=O)CNCCN(CC)CC)c(OCC)c2)ccc1OC(=O)CNCCN(CC)CC
inactive: OVCAR-4 ovarian 18.1% | SK-OV-3 ovarian 32.6% | NCI/ADR-RES ovarian 16.3%
active: SR leukemia -42.1% | RPMI-8226 leukemia -52.9% | OVCAR-8 ovarian 4.23% | OVCAR-5 ovarian -34.5% | IGROV1 ovarian -67.7% | OVCAR-3 ovarian 0.276% | HS 578T breast 1.48%

C[C@@H]1CN(c2nc3c(cc2F)c(=O)c(C(=O)O)cn3C(C)(C)C)C[C@H](C)N1
inactive: SR leukemia 115% | RPMI-8226 leukemia 114% | OVCAR-8 ovarian 94.8% | OVCAR-5 ovarian 109% | OVCAR-4 ovarian 104% | SK-OV-3 ovarian 105% | IGROV1 ovarian 121% | OVCAR-3 ovarian 104% | HS 578T breast 67.2% | NCI/ADR-RES ovarian 80.6%

COc1cc(Cl)cc(-c2nn(-c3cccc(NC(=O)c4cc(C(F)(F)F)cc(C(F)(F)F)c4)c3)cc2-c2ccncc2)c1
inactive: SR leukemia 41% | RPMI-8226 leukemia 43.6% | OVCAR-8 ovarian 55.4% | OVCAR-5 ovarian 83% | OVCAR-4 ovarian 72.1% | SK-OV-3 ovarian 83.4% | IGROV1 ovarian 100% | OVCAR-3 ovarian 25.5% | HS 578T breast 81.1% | NCI/ADR-RES ovarian 67.8%

Cc1ccc(N/N=C(/C(=O)c2ccc(Cl)cc2)c2nc(C)cc(=O)[nH]2)cc1
inactive: SR leukemia 84.4% | RPMI-8226 leukemia 85.1% | OVCAR-8 ovarian 101% | OVCAR-5 ovarian 122% | OVCAR-4 ovarian 116% | SK-OV-3 ovarian 116% | OVCAR-3 ovarian 95.8% | HS 578T breast 99.9% | NCI/ADR-RES ovarian 103%
active: IGROV1 ovarian 7.59%

COc1cc(/C=C2\CN(C)CC3=C2Nc2nc(SC)[nH]c(=O)c2C3c2cc(OC)c(OC)c(OC)c2)cc(OC)c1OC (stereo not given)
inactive: OVCAR-5 ovarian 101% | OVCAR-4 ovarian 75.9% | SK-OV-3 ovarian 87.9% | IGROV1 ovarian 30.8% | OVCAR-3 ovarian 15.7% | HS 578T breast 36.3%
active: SR leukemia -2.83% | RPMI-8226 leukemia 8.36% | OVCAR-8 ovarian 1.09% | NCI/ADR-RES ovarian -7.05%

O=C(CC(C(=O)c1ccccc1)N1CCN(Cc2ccccc2)CC1)c1ccccc1 (stereo not given)
inactive: SR leukemia 57.2% | RPMI-8226 leukemia 28.7% | OVCAR-8 ovarian 90.7% | OVCAR-5 ovarian 86.3% | OVCAR-4 ovarian 86.5% | SK-OV-3 ovarian 112% | IGROV1 ovarian 119% | OVCAR-3 ovarian 58.8% | HS 578T breast 92.5% | NCI/ADR-RES ovarian 97.1%

COc1ccc(C2CC(c3ccc(Nc4ccnc5cc(Cl)ccc45)cc3)=NN2C(C)=O)cc1 (stereo not given)
active: SR leukemia -9.45%
inactive: RPMI-8226 leukemia 33.8% | OVCAR-8 ovarian 72.8% | OVCAR-5 ovarian 94.2% | OVCAR-4 ovarian 59% | SK-OV-3 ovarian 101% | IGROV1 ovarian 74.4% | OVCAR-3 ovarian 64.2% | HS 578T breast 62.7% | NCI/ADR-RES ovarian 67.7%

O=C(Nc1cccc(-n2cc(-c3ccncc3)c(-c3cc(O)cc(Cl)c3)n2)c1)Nc1ccc(Cl)c(Cl)c1
active: SR leukemia -21.4% | RPMI-8226 leukemia -15.3% | OVCAR-8 ovarian -14.8% | OVCAR-5 ovarian -2.26% | OVCAR-3 ovarian -47.4% | HS 578T breast -6.42%
inactive: OVCAR-4 ovarian 10.7% | SK-OV-3 ovarian 13.2% | IGROV1 ovarian 26% | NCI/ADR-RES ovarian 12.8%

COc1cc(/C=N/OC(=O)Nc2ccccc2)cc(OC)c1OC
inactive: SR leukemia 89.7% | RPMI-8226 leukemia 93.7% | OVCAR-8 ovarian 113% | OVCAR-5 ovarian 104% | OVCAR-4 ovarian 105% | SK-OV-3 ovarian 104% | IGROV1 ovarian 95.9% | OVCAR-3 ovarian 114% | HS 578T breast 114% | NCI/ADR-RES ovarian 109%

CC[N+](CCCCCCCCCC[N+](CC)(c1ccccn1)c1ccccn1)(c1ccccn1)c1ccccn1
active: SR leukemia -19.8% | RPMI-8226 leukemia 1.5% | OVCAR-8 ovarian 7.02% | SK-OV-3 ovarian 8.24% | IGROV1 ovarian -35.2% | OVCAR-3 ovarian 3.49%
inactive: OVCAR-5 ovarian 24.1% | OVCAR-4 ovarian 20.5% | HS 578T breast 28.5% | NCI/ADR-RES ovarian 63.6%

CC(C)Sc1nc(-c2ccc(Br)cc2)c(C#N)c(N2CCCCC2)n1
inactive: SR leukemia 106% | RPMI-8226 leukemia 98.8% | OVCAR-8 ovarian 98.6% | OVCAR-5 ovarian 88.7% | OVCAR-4 ovarian 95.1% | SK-OV-3 ovarian 110% | IGROV1 ovarian 104% | OVCAR-3 ovarian 104% | HS 578T breast 107% | NCI/ADR-RES ovarian 102%

C[C@H]1O[C@@H](O[C@H]2[C@@H](O)C[C@H](O[C@H]3[C@@H](O)C[C@H](O[C@H]4CC[C@]5(C)C6CC[C@]7(C)[C@@H](C8=CC(=O)OC8)CC[C@]7(O)C6CC[C@@H]5C4)O[C@@H]3C)O[C@@H]2C)C[C@H](O)[C@@H]1O (stereo not given in full)
active: SR leukemia -32.7% | RPMI-8226 leukemia -18.8% | OVCAR-8 ovarian -79.1% | OVCAR-5 ovarian -100% | OVCAR-4 ovarian -51.4% | SK-OV-3 ovarian -92.5% | IGROV1 ovarian -38.8% | OVCAR-3 ovarian -100% | HS 578T breast -1.73% | NCI/ADR-RES ovarian -79.2%

COc1ccc2nc(NC(=O)CN3CCn4c(nnc4C(F)(F)F)C3)sc2c1
inactive: SR leukemia 87.8% | RPMI-8226 leukemia 90% | OVCAR-8 ovarian 96.5% | OVCAR-5 ovarian 97.9% | OVCAR-4 ovarian 104% | SK-OV-3 ovarian 105% | IGROV1 ovarian 92.8% | OVCAR-3 ovarian 93.7% | HS 578T breast 97% | NCI/ADR-RES ovarian 93.6%

CC1c2ccccc2-c2ccccc2N1C (stereo not given)
inactive: SR leukemia 96.3% | RPMI-8226 leukemia 90.5% | OVCAR-8 ovarian 106% | OVCAR-5 ovarian 101% | OVCAR-4 ovarian 110% | SK-OV-3 ovarian 101% | IGROV1 ovarian 98.3% | OVCAR-3 ovarian 104% | HS 578T breast 112% | NCI/ADR-RES ovarian 108%
